This is a sample that favours compounds with a hit; in the whole collection about 5.7% have one here.
HT1080 IDH1KD tx = qHTS for induction of synthetic lethality in tumor cells producing 2HG: qHTS for the HT-1080-IDH1KD cell line; Potency, µM (titrated, usually from 46.1 µM), for the others: at the top dose activity, negative = toxicity, hits mostly cytotoxic; HT-1080 IDH1 knockdown viability, ATP luminescence, 48 h; hit rate 2% among 360,000;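 further: 0% = DMSO wells and -100% = cell-free medium wells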
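Using the IDH1-knockdown HT-1080 line run in the same batch and compound series as the NT line, viability after 48 h at 37 °C was determined by CellTiter-Glo luminescence and expressed as % activity.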
HT1080NT lethal = qHTS for induction of synthetic lethality in tumor cells producing 2HG: qHTS for the HT-1080-NT fibrosarcoma cell line | HT-1080-NT fibrosarcoma viability, CellTiter-Glo ATP luminescence, 48 h | Potency, µM (series often up to 46.1 µM), for inactives: at the top dose activity, negative = less viability, most hits filed as cytotoxic | hit rate 1.6% among 360,000;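 further: NT is the 2HG producing partner of a matched IDH1 knockdown line; 0% = DMSO-treated cells and -100% = media-only wells without cells; nearly all actives have a fitted effect of over 55% in size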
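HT-1080-NT; 750 cells/well; 5% FBS RPMI; 48 h compound, 37 degrees C; CellTiter-Glo luminescence; curve fitting and curve-class assignment.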
KB-3-1 cytotox = qHTS assay for MDR1-selective chemotherapeutics: Primary screen using the parental adenocarcinoma cell KB-3-1. KB-3-1 viability, CellTiter-Glo ATP luminescence, 72 h. Potency, µM (series often up to 46.1 µM), actives largely listed as cytotoxic. hit rate 1.4% among 400,000. AID 1347075, 2019; further: nearly all actives have a fitted effect of over 60% in size
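Screening of KB-3-1 cells (DMEM, 10% FBS, phenol-red free) ran from lowest to highest compound concentration; after 72 h at 37 °C viability was read luminescently and curves fitted.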
KB-V1 cytotox = qHTS assay for MDR1-selective chemotherapeutics: Primary screen using the drug-selected MDR subline cells KB-V1 | KB-V1 MDR cells viability, CellTiter-Glo, 72 h | Potency, µM (series often up to 46.1 µM), most hits filed as cytotoxic | hit rate 3.4% among 400,000 | AID 1347076, 2019; further: nearly all actives have a fitted effect of over 60% in size
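KB-V1 MDR subline cells in DMEM (phenol-red free, 10% FBS) exposed to compounds in qHTS concentration series for 72 h at 37 degrees C. Viability read by CellTiter-Glo luminescence; concentration-effect curves fitted after normalization and correction.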
An asterisk follows results filed as active; i = inactive; ? = inconclusive; nt = no result given; [ ] = another dose, or the depositor's remark. The call rests on the fitted dose curve; in most records, active means well fitted curve in the direction sought with a large enough effect; inconclusive means small, poorly fitted or top-dose-only effect, or another doubt; inactive means no such curve, though single readings can be large; an effect the other way counts as inactive or inconclusive. Unless noted, on the % scale 0 is the no-effect control and ±100 the full control effect; potency means the concentration at half of the fitted maximal effect.

SMILES	HT1080 IDH1KD tx	HT1080NT lethal	KB-3-1 cytotox	KB-V1 cytotox
Clc1cc(Br)ccc1OCCCNCc1ccccc1	?	23.1µM*	?	?
COc1ccc(Nc2ncnc3onc(-c4ccc(Cl)cc4)c23)cc1Cl	nt	nt	10.3µM*	i
CC(C)Nc1oc(Cc2cccc3ccccc23)nc1C#N	-12.9%	-3.7%	i	16.4µM*
C(=N\Nc1nc2ccccc2[nH]1)/c1c[nH]c2ccccc12	?	16.4µM*	i	i
CC(C)(C)c1ccc(S(=O)(=O)/C=C/C#N)cc1	nt	nt	i	i
COCCNc1nc(SC)nc2sc3c(c12)CCN(C)C3	-14.3%	-9.9%	i	i
CCOC(=O)CN(C(=O)Cn1nnc(-c2ccc(C)cc2)n1)C(CC)C(=O)NC1CCCC1 (stereo unspecified)	-21.7%	-18.5%	i	4.11µM*
CCCN(Cc1cc2cc(C)ccc2[nH]c1=O)C(=O)c1cccc(Cl)c1	nt	nt	?	i
CCc1ccc(NC(=O)CSc2nc3ccccc3c(=O)n2CCC(=O)NC2CCCCC2)cc1	nt	nt	i	i
COc1ccc(NS(=O)(=O)c2cccc(C(=O)N/N=C/c3ccccc3OC)c2)cc1	7.6%	-4.5%	i	i
Cc1ccc(NNC(=O)c2cc(C)on2)c(C)c1	8.2µM*	?	i	i
COc1ccccc1Nc1nc(N)nc(CN2CCN(Cc3ccc4c(c3)OCO4)CC2)n1	-7.7%	-17.5%	i	i
O=C(/C=C/c1cccc(Cl)c1)NNC(=O)c1ccncc1	-4.9%	-5.7%	?	i
Nc1nc2cc3ccccc3cc2[nH]c1=O	-5.4%	0.1%	6.51µM*	3.66µM*
CCOC(=O)c1cnn(-c2ccc(OC)cc2)c1C1CCN(C(=O)OC(C)(C)C)CC1	nt	nt	i	?
Cc1ccc(NC(=O)C(=O)NCCc2sc(-c3ccc(Cl)cc3)nc2C)cc1C	nt	nt	i	i
CCc1nc(SCC(=O)Nc2ccc(NC(C)=O)cc2)n[nH]1	nt	nt	i	i
CCCc1ccc(S(=O)(=O)N2CCN(C(C)C(=O)NCc3ccccc3)CC2)cc1 (stereo unspecified)	-8.4%	-0.8%	i	?
COc1ccc(C(C(=O)Nc2ccc3c(c2)OCCO3)n2c(=O)c(-c3ccco3)nc3ccccc32)cc1 (stereo unspecified)	13µM*	?	?	?
COc1ccc(-n2ccnc(NCc3ccc(C)cc3)c2=O)cc1OC	nt	nt	i	i
COc1ccc(CNc2nnnn2C)c(OC)c1	9.0%	23.6%	i	i
COC(=O)[C@@]1(Cc2ccc(F)cc2)[C@H]2c3cc(C(=O)N(C)C)n(Cc4cc(F)cc5c4OCOC5)c3C[C@H]2CN1C(=O)c1ccccc1	?	-25.5%	?	?
CCn1c(SCC(=O)Nc2ccc3c(c2)OCO3)nnc1-c1cnccn1	-6.8%	-4.0%	i	20.6µM*
COc1ccc(-c2csc(N(CC3CCCO3)C(=O)c3ccccc3)n2)cc1 (stereo unspecified)	-22.0%	-22.9%	i	i
O=C1C(Cl)=C(NCCCO)C(=O)c2ccccc21	?	?	23.1µM*	i
SMILES	HT1080 IDH1KD tx	HT1080NT lethal	KB-3-1 cytotox	KB-V1 cytotox
COc1ccc(NC(=O)N(C)[C@H]2C[C@H]3c4[nH]c5ccc(-c6cccc(C)c6)cc5c4CCN3C[C@H]2[C@H](C)O)cc1	?	23.1µM*	?	?
COc1ccc(N2CCN(C(=O)CCNS(=O)(=O)c3ccc(Br)s3)CC2)cc1	-2.1%[9.24 µM]	-3.1%	?	13µM*
CC1=C(c2ccc(C)c(C)c2)S(=O)(=O)N=C1N1CCC(C(=O)NCc2ccc(C)o2)CC1	nt	nt	i	i
Cc1cccc(C(=O)Nc2ccc(S(=O)(=O)N3CCC(c4nc5ccccc5s4)CC3)cc2)c1	nt	nt	i	i
CCN(CC)c1ccc(NC(=O)c2c(C)nn(-c3ccc(F)cc3)c2-n2cccc2)c(C)c1	nt	nt	?	20.6µM*
COc1cc(C2CC(=O)N(Cc3cccc(F)c3)c3ccccc3S2)cc(OC)c1OC (stereo unspecified)	nt	nt	?	16.4µM*

Screening data from PubChem BioAssay.
